Structures can show the parent of a compound that is named as a salt. A number with no mark means an inactive call.
Each molecule was assayed on TDF (assay: H1.0 immunofluorescence intensity relative to DMSO (% of DMSO); higher = stronger H1.0 induction, active = 120 or more). Settings: concentration: 10 µM; 24 h.
How it was run: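 Cell number or H1.0 nuclear intensity appears as percent of the plate control, based on the median of replicates. Measurements came from HCC1569 and TDF cells exposed in triplicate to compounds at 10 µM for 24 h at 37 °C, then imaged in six fields per well at ×10. Positional effects were smoothed out of HCC1569 values.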
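Note: TDF is a line of transformed human dermal fibroblasts of mesenchymal origin.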

SMILES	H1.0 immunofluorescence intensity
NC(=O)c1ccc2nc(-c3ccc(Oc4ccc(Cl)cc4)cc3)[nH]c2c1 [Chk2 Inhibitor II]	91.4
CC1(C)CCC(C)(C)c2cc(C3(c4ccc(C(=O)O)cc4)OCCO3)ccc21	92.3
COc1cc2ncnc(Nc3ccc(O)c(Br)c3)c2cc1OC [JAK3 Inhibitor II]	83.8
COc1ccc(C(=O)/C(Cc2cc(OC)c(OC)c(OC)c2)=C(\C(=O)[O-])c2ccc3c(c2)OCO3)cc1.[Na+]	88.2
CC(C)(C)NCC(O)COc1nsnc1N1CCOCC1 (stereo not drawn) [S(-)-Timolol maleate]	93
C=C1C(=O)C23C(O)C1CCC2C12COC3(O)C(O)C1C(C)(C)CCC2O (stereo not given) [Rubescensin A]	96.2
CCCN1CCCC[C@H]1C(=O)Nc1c(C)cccc1C.Cl.O	99
S=C(Nc1ccccc1)Nc1nccs1 [1-Phenyl-3-(2-thiazolyl)-2-thiourea]	99.5
NC(=NCc1ccccc1)NC(=O)c1nc(Cl)c(N)nc1N [Benzamil]	98.7
CCCCCC=CCC1OC1CC=CCC=CCCCC(=O)O (stereo not given) [11,12-Epoxyeicosatrienoic acid]	93.8
COc1ccc(-c2cc(=O)c3c(O)cc(O)cc3o2)cc1O [Diosmetine]	99.2
CCCS(=O)(=O)Nc1ccc(F)c(C(=O)c2c[nH]c3ncc(Cl)cc23)c1F	105
C[C@H](CCC(=O)O)[C@H]1CC[C@H]2[C@@H]3C[C@H](O)[C@@H]4C[C@H](O)CC[C@]4(C)[C@H]3CC[C@]12C [(3alpha,5beta,6alpha)-3,6-dihydroxycholan-24-oic acid]	97.3
Cc1ccc(OCCSc2ncccn2)c(Br)c1 [2-{[2-(2-bromo-4-methylphenoxy)ethyl]sulfanyl}pyrimidine]	94
O=C1NC(=O)C(c2cn(CCCO)c3ncccc23)=C1c1cnccn1 [GSK-3b Inhibitor XI]	88.7
CC(C)c1ccc2oc3nc(N)c(C(=O)O)cc3c(=O)c2c1	97.3
Cc1cncc2cccc(S(=O)(=O)N3CCCN(C(=O)CN)CC3C)c12.Cl.Cl.O (stereo not given) [Rho Kinase Inhibitor IV]	98.4
CC(NC(=O)C(C#N)=Cc1ccc(O)c(O)c1)c1ccccc1 (stereo not given) [Tyrphostin AG 835]	75
COc1ccc(/C=C\c2cc(OC)c(OC)c(OC)c2)cc1O [2-methoxy-5-[(Z)-2-(3,4,5-trimethoxyphenyl)ethenyl]phenol]	179 (active)
C=CC(C)(O)CCC1C(=C)CCC2C(C)(C)CCCC12C (stereo not given) [Manool]	99.4

SMILES	H1.0 immunofluorescence intensity
CCCCCCCCCCCCCCC(F)C(=O)O (stereo not given) [2-Fluoropalmitic acid]	99.7
CC(=O)OCC[N+](C)(C)C [Acetylcholine]	100
COc1cc(Oc2ccnc3cc(OC)c(OC)cc23)ccc1NC(=O)NC(C)c1nccs1 (stereo not given)	99.9
CCOC(=O)c1ncn2c1CN(C)C(=O)c1cc(F)ccc1-2 [Flumazenil]	98.2
COC1C=COC2(C)Oc3c(C)c(O)c4c(O)c(cc(O)c4c3C2=O)NC(=O)C(C)=CC=CC(C)C(O)C(C)C(O)C(C)C(OC(C)=O)C1C (stereo not given)	97.7
COc1c2c(nc3ccccc13)OC(C(C)(O)CO)C2 (stereo not given) [Dubinidine]	96.1
O=c1cc(-c2ccc(O)c(O)c2)oc2cc(O)c(C3OC(CO)C(O)C(O)C3O)c(O)c12 (stereo not given) [Homoorientin]	100
CCCn1c(=O)c2[nH]c(-c3ccc(OCC(=O)NCCN)cc3)nc2n(CCC)c1=O [Xanthine amine congener]	98
O=C1c2ccccc2-n2c1nc1ccccc1c2=O [Tryptanthrin]	101
Cl.Cl.OCCN1CCN(CCCN2c3ccccc3Sc3ccc(C(F)(F)F)cc32)CC1 [Fluphenazine.2HCl]	101
Cl.Cl.O=S(=O)(NCCNCC=Cc1ccc(Br)cc1)c1cccc2cnccc12 [H-89, Dihydrochloride]	92.7
COc1ccc(-c2coc3cc(O)ccc3c2=O)cc1 [Formononetin]	87.5
Nn1nnc2ccccc21 [1-Aminobenzotriazole]	92.8
CC(=O)c1ccc(S(=O)(=O)NC(=O)NC2CCCCC2)cc1 [Acetohexamide]	102
C[C@@H](Nc1ncnc2[nH]c(-c3ccc(O)cc3)cc12)c1ccccc1	108
CCCCCC(O)CCC1C(O)CC(=O)C1CCCCCCC(=O)O (stereo not given) [13,14-Dihydro-prostaglandin E1]	94.9
CN(C)CCN(Cc1cccs1)c1ccccn1.Cl [Methapyrilene hydrochloride]	93
Cn1c(=O)c(-c2c(Cl)cccc2Cl)cc2cnc(Nc3cccc(C(=O)O)c3)nc21	95.7
CC(C)(C)OC(=O)CN(Cc1ccc(Cl)cc1)Cc1ccc([N+](=O)[O-])s1	102
C[N+](C)(C)CCOC(N)=O.[Cl-] [Carbachol]	100

— the supplement of paper PMC7156485
